This passage reports binding signal results from article PMC12136788.

Numbering of substitutions follows the chain as printed. Whole data set: some 5,800 sequences, median “enrichment r” near 0.68, cut for the highest 2% near 11. Many of the other results were omitted from the sample, so the highest values are more common in it than they were.

T1: UNK ZnF1-6 (called full-length) (human, UniProt Q9C0B0 30-357)
T1 sequence: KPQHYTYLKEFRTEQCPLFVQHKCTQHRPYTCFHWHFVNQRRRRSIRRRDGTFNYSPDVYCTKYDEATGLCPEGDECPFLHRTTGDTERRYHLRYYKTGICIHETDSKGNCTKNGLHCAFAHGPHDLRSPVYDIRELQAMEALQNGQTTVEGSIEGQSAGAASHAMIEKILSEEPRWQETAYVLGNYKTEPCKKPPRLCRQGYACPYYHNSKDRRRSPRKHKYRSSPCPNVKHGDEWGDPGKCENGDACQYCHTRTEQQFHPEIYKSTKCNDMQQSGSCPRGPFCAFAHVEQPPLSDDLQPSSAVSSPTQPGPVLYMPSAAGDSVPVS

B1: ENSG00000136451:be:win_3151|3pUTR|ENSG00000136451|bound_else_gene|NA|bound_elsewhere_windowed (ssRNA)
RNA: GGGAGUUCUACAGUCCGACGAUCUGAGACAGACUUCCUACAUCAGGGACAGGUAUCUGUGUGUCAUUAUACAAAACAGUUCUAGGGGGUUGAACUACAUAGUAAAAAAAUAAAAUAAAUAGUACUUAGUGUAAAAUAAUUUUACAACAGAGGAUUGAGCAUCA
B2: ENSG00000136451:be:win_3201|3pUTR|ENSG00000136451|bound_else_gene|NA|bound_elsewhere_windowed (ssRNA)
RNA: GGGAGUUCUACAGUCCGACGAUCAACAGUUCUAGGGGGUUGAACUACAUAGUAAAAAAAUAAAAUAAAUAGUACUUAGUGUAAAAUAAUUUUAUAAAUGAUCUUUUGUACUUUAGGACAUUAAAUUGUACAACUUUUGUAUAUCAACAGAGGAUUGAGCAUCA
B3: ENSG00000136451:be:win_3101|3pUTR|ENSG00000136451|bound_else_gene|NA|bound_elsewhere_windowed (ssRNA)
RNA: GGGAGUUCUACAGUCCGACGAUCUUCCAUUUAUACCCUACUGUGUCAGUUCAAGCAUCAAAAUACCUUGCAUCUGAGACAGACUUCCUACAUCAGGGACAGGUAUCUGUGUGUCAUUAUACAAAACAGUUCUAGGGGGUUGAACAACAGAGGAUUGAGCAUCA
B4: chr17:57972098:57972209:-|3pUTR|ENSG00000136451|unk|FALSE|bound_elsewhere (ssRNA)
RNA: GGGAGUUCUACAGUCCGACGAUCCUAGAAUGUGGUUGUCAGAACCCUGAAAGUAUUAGUUCUAAAAAAAAAAAGAUAUAUACUAGAAGUAAUUGUUUUAUCAAUUCAUUGUAUAAUAAACAGGAGUGAGACUUCAUUGUAUGACAACAGAGGAUUGAGCAUCA
B5: ENSG00000136451:be:win_3251|3pUTR|ENSG00000136451|bound_else_gene|NA|bound_elsewhere_windowed (ssRNA)
RNA: GGGAGUUCUACAGUCCGACGAUCCUUAGUGUAAAAUAAUUUUAUAAAUGAUCUUUUGUACUUUAGGACAUUAAAUUGUACAACUUUUGUAUAUAUAAAAGCUUAGGAACUUUCUGUUUAGCAGGAAGGCAACACAUUCCUACACAACAGAGGAUUGAGCAUCA
B6: chr15:60490033:60490134:-|3pUTR|ENSG00000069667|unk|FALSE|unique (ssRNA)
RNA: GGGAGUUCUACAGUCCGACGAUCUGCUGGAUUUGGGACAUGCUUUUCUCUUUAAAUACAUAAUAUCAUUAUAUAAAUUAUUCUAGAGUGUAUUUAAUUAGGAUAAAAUUACUUCCUUAGUAUGGAUAUUUGACAUCUAUAGGGCAACAGAGGAUUGAGCAUCA
B7: chr3:129431351:129431457:-|3pUTR|ENSG00000129071|unk|total|mutant (ssRNA)
RNA: GGGAGUUCUACAGUCCGACGAUCACUUCAAAAAAGCUUAAUUAAGUACAACCAACCACCUUUCCAGCCACCGAGAUUUUAAUCCGCCCAACCCGAAGCCCCGUGUGUGUGCUUUCUUAAUGUGUGUGCCAAUGGUGGAUCUUUCAACAGAGGAUUGAGCAUCA
B8: chr11:61873518:61873813:-|three_prime_utr|ENSG00000221968|control|control|control (ssRNA)
RNA: GGGAGUUCUACAGUCCGACGAUCCCCUCACAUGUGUAUUCAGCAGCCCUAUGGCCUUGGCUCUGGGCCUGAUGGGACAGGGGUAGAGGGAAGGUGAGCAUAGCACAUUUUCCUAGAGCGAGAAUUGGGGGAAAGCUGUUAUUUCAACAGAGGAUUGAGCAUCA
B9: chr1:225494445:225494546:-|3pUTR|ENSG00000154380|msi1|total|mutant (ssRNA)
RNA: GGGAGUUCUACAGUCCGACGAUCUUGGGUGUUCCCUCUUCUUAUUUUCUCUCUGCCCACCUUGACACAGUAACUUCCUCUUACCGUCAAGAUGAUGAUUAAGUGUUUAAUUUUUAUUCCAUUUUGUUCUGCAACACGUUCAGGCAACAGAGGAUUGAGCAUCA
B10: ENSG00000070961:be:win_5551|3pUTR|ENSG00000070961|bound_else_gene|NA|bound_elsewhere_windowed (ssRNA)
RNA: GGGAGUUCUACAGUCCGACGAUCAAUUGUACAUUUAUUCAUCAGGUAUUUAUAGUGAAUCAUACUGUAAAAAAGAGGUAGCAUGAUAUGCUGGAAAGCAUAUUAGACUAGGAGUCAAGACCUGGUUUCUAGUCUUGGUUUUGCCAACAGAGGAUUGAGCAUCA
B11: chr11:58422334:58423261:-|CDS|ENSG00000172365|control|control|control (ssRNA)
RNA: GGGAGUUCUACAGUCCGACGAUCACACACUAGUGAGGUGAUUCUGGUUUUUAUGUCAAGCUUUAAUAUCUUUUUUGUUCUUCUAGUUAUCUUUAUCUCCUACUUGUUCAUAUUCAUCACCAUCUUGAAGAUGCAUUCAGCUAACAACAGAGGAUUGAGCAUCA
B12: chr3:125228010:125228111:-|3pUTR|ENSG00000163848|msi1|FALSE|unique (ssRNA)
RNA: GGGAGUUCUACAGUCCGACGAUCAGUUCUCUUCAUAUUUCAUAACUACAUUUCAAUAAUUCUAAACUUUCUACAUUGAUUUUUAGAUACUUAUUUUUCAAGCUUGGUUUCUCAGCUGAUCAGAUGAAUUUAUUCAACUUCAAUCAACAGAGGAUUGAGCAUCA
B13: chr12:64147824:64147925:+|3pUTR|ENSG00000196935|unk|FALSE|unique (ssRNA)
RNA: GGGAGUUCUACAGUCCGACGAUCCAUCUCUGUGGUGUCUUUGUUCCUUUCCUUUCAUUCAUCACUACUUUCUCCUUGACAGCUAGCUUGCAUUAAAUAAUGUGAAACUUUUACCUUUAAAAUAUUUUUUUAUCUCACUUUCAUCAACAGAGGAUUGAGCAUCA
B14: chr3:125228010:125228111:-|3pUTR|ENSG00000163848|msi1|total|mutant (ssRNA)
RNA: B12 RNA with U83C, A84C
B15: chr16:18805221:18805325:-|3pUTR|ENSG00000157106|unk|FALSE|bound_elsewhere (ssRNA)
RNA: GGGAGUUCUACAGUCCGACGAUCAAGAAUUCUAUGUUCUGAAAUGCACACUUUUAGAAUGUUUUUCUUUGAAAACAGGCUAAUAGUUUUUUCUUUUUUUGACAAAGUUUCAGCUCCUCUUUAAAGUUAUUGUGUCAUUUUUCUCAACAGAGGAUUGAGCAUCA
B16: chr6:52791370:52791857:-|three_prime_utr|ENSG00000243955|control|control|control (ssRNA)
RNA: GGGAGUUCUACAGUCCGACGAUCGCUAAUGAACUCUUUCAAAUUAUAUGCUAAUUAAAUAAUACAACUCCUAUUCGCUGACUUAGUUAAAAUUGAUUUGUUUUCAUUAGGAUCUGAUGUGAAUUCAGAUUUCCAAUCUUCUCCCAACAGAGGAUUGAGCAUCA

The assay deals with T1, UNK ZnF1-6 (called full-length). The experiment in a line: nsRBNS (natural sequence RNA bind-n-seq); RBNS binding buffer (assumed for nsRBNS): 25 mM Tris pH 7.5, 150 mM KCl, 3 mM MgCl2, 0.01% Triton X-100, 500 ug/ml BSA, 20 U/ml SUPERase-In, 4 C; UNK is unkempt and MSI1 is Musashi-1; names of the RNAs are library labels; protein concentration not given here; high values mean tight binding.
On to B1, for which the binding signal is 44 enrichment R.
As to B2, the binding signal came to 96.7 enrichment R.
Then B3, with 0.463 enrichment R; and B4, with 4.83 enrichment R; and B5, with 6.05 enrichment R.
As for B6, the binding signal was determined as 4.69 enrichment R.
The molecule B7 returned a binding signal of 0.636 enrichment R.
Then B8, with 1.12 enrichment R; and B9, with 0.642 enrichment R; and B10, with 0.3 enrichment R.
B11 had a binding signal of 12.5 enrichment R.
As to B12, the binding signal is 3.33 enrichment R.
Then B13, with 10.6 enrichment R.
On to B14, for which the binding signal is 15.6 enrichment R.
In turn, B15 came in with a binding signal of 0.773 enrichment R.
Then B16, with 6.55 enrichment R.
